For orientation: viability means a read-out of living cells in per cent, often relative to untreated cells. As usually defined, the inhibition is the drop in the measured response relative to a control, in per cent. As a reminder, the AC50 is the concentration giving half of the maximal activity seen.

This note sets out measurements from PubChem BioAssay.

Test [1] is described as follows: liver-stage malaria parasite growth inhibition, primary screen, cell-based, HepG2, luciferase luminescence, HepG2 viability (AID 624349; in the data active = parasite load remaining mostly below about 12%, no sharp cut-off; inactive = mostly above about 10%;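 note: 100% = mean of DMSO negative control wells on the same plate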). Conditions: P. berghei liver stage in HepG2, luciferase luminescence, concentration not given here; parasite load remaining: stronger effect = lower value; viability: measured here: HepG2 viability without parasites.
Test [2] has as its system Hepatitis C virus NS3 helicase. As to the kind of experiment: HCV NS3 helicase inhibitors, primary screen, biochemical, fluorescence polarization, LOPAC1280 library (AID 687035; in the data active = inhibition above about 37%). Conditions: Purified HCV NS3 helicase, Cy5-dT15 ssDNA binding fluorescence polarization; stronger effect = higher value; concentration not given here. A general note: In fluorescence polarisation assays a small probe gives low polarisation when free and higher when bound to something large.

Test [3] is described as follows: Cy5 fluorescence quenching or enhancement artefacts, artefact control for HCV NS3 helicase inhibitor project, biochemical, LOPAC1280 (AID 687037; call rule not given here). To be noted: Cy5-DNA-NS3h complex fluorescence interference counterscreen. A general note: Counterscreens check selectivity or assay interference.
The nature of test [4]: stimulators of nuclear beta-catenin in C2C12, primary screen, imaging, WNT3A-conditioned medium, mouse C2C12, NPC library (AID 1117326; in the data active = nuclear beta-catenin stimulation mostly above about 4.2%, no sharp cut-off; inactive = mostly below about 10%). To be noted: stronger effect = higher value.
A short description of test [5]: stimulators of insulin release from INS-1E, primary screen, cell-based, 5 mM glucose, NPC library (AID 1117329;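 active = compound raises insulin release from rat beta cells at 5 mM glucose, no numeric limit stated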). To be noted: rat INS-1E insulin secretion, at 10 µM, stronger effect = higher value.
A short description of test [6]: growth inhibition of GSK3B-pretreated HCT116 cells – cell-based, CellTiter-Glo, 0.2 to 20 µM (AID 1117336;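 active = compounds lowering colon cancer cell viability after pretreatment blocking the GSK3B kinase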). To be noted: HCT116 viability after GSK3B inhibitor, at 20 µM, stronger effect = higher value. Background: In ATP-based viability assays light output follows the ATP content of the culture.
The nature of test [7]: inhibition of endothelial tube formation, primary screen, imaging, VEGF stimulated, CD31 staining, tube area, NPC library (AID 1117340;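 active = compound that reduces growth-factor-driven endothelial tube area in a mixed cell culture, no cutoff stated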). To be noted: VEGF-stimulated ADSC/ECFC co-culture, at 10 µM, stronger effect = higher value.
Test [8] is described as follows: glucagon-like peptide 1 release enhancers, primary assay, NCI-H716 cell line, NPC library (AID 1117341;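 active = compound raises GLP1 secretion from the human gut endocrine cells, with no numeric limit stated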). Conditions: NCI-H716 cells, at 10 µM, stronger effect = higher value.
A short description of test [9]: HCT116 colon cancer cell growth inhibition, primary screen, CellTiter-Glo luminescence, NPC library (AID 1117342;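 active = compounds that lower survival of HCT116 colon cancer cells in the luminescence readout, no numeric limit stated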). To be noted: at 20 µM (top of the series).
A short description of test [10]: CellTiter-Glo luminescent readout of SW480 viability loss, NPC library primary (AID 1117343;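 active = compounds that lower viability of the colon cancer cells in the luminescence readout, with no numeric limit stated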). Conditions: CellTiter-Glo luminescence; at 20 µM (top of the series) unless noted.
Test [11] is described as follows: decreased DLD-1 cellular survival, CellTiter-Glo luminescent readout, NPC compound collection, primary HTS (AID 1117346;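 active = compounds that lower survival of DLD-1 colon cancer cells in the luminescence readout, no cutoff given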). Conditions: DLD-1 viability, CellTiter-Glo luminescence; at 20 µM (top of the series).
Test [12] can be described thus: growth inhibition of DIPG glioma cells, dose response, cell-based, JHH-DIPG-1, MIPE4.0, CellTiter-Glo, qHTS (AID 1347062; cut-off not given, nearly all actives have AC50 up to about 27 µM;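 for AC50: cells exposed to compound for two days before readout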). Conditions: JHH-DIPG-1 viability, CellTiter-Glo ATP luminescence.
A short description of test [13]: SU-DIPG-VI glioma cell viability, MIPE4.0 library, CellTiter-Glo luminescence, qHTS (AID 1347066).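 Note: cells exposed to compound for 48 hours before readout.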 To be noted: CellTiter-Glo ATP luminescence.
The nature of test [14]: sensitizers of A549 cells to miR-34 induction, primary screen, imaging, A549 dox-inducible miR-34, nuclei and caspase counts (AID 1347080;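 active = compounds whose cell count with miR-34 switched on is under 0.7 times the count with it off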). To be noted: A549 miR-34 inducible, Hoechst nuclei count, 48 h.
A short description of test [15]: phospholipid biosynthesis inhibitors in animal cells, primary screen, cell-based, LOPAC library, screen 4 (AID 1347384; call rule not given here). To be noted: phospholipid biosynthesis inhibition screen, at 10 µM.
Test [16] can be described thus: survival rescue of mitochondrial mutant cells in low glucose, primary screen, MELAS cybrids, Rieske KO mouse fibroblasts, CellTiter-Glo (AID 1508586;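 active = mean z-score across replicates of 1.96 or higher in either the MELAS or the Rieske mutant cell line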;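 note: z relative to plate mean and SD of compound and empty wells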).
The target in test [17] is NAD(+) hydrolase SARM1 (Homo sapiens) (UniProt Q6SZW1). The test is described as follows: SARM1 TIR NADase inhibitors, cell lysate, NAD-Glo luminescence (AID 1508614;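 active = compound whose remaining NAD level is above about 45 nM, limit read from the data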;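 note: higher remaining NAD means stronger inhibition of SARM1 NADase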). Conditions: SAM-TIR HEK293T lysate NADase, at 1 µM, stronger effect = higher value.
NAD(+) hydrolase SARM1 (Homo sapiens), sequence (Q6SZW1 whole entry, looked up): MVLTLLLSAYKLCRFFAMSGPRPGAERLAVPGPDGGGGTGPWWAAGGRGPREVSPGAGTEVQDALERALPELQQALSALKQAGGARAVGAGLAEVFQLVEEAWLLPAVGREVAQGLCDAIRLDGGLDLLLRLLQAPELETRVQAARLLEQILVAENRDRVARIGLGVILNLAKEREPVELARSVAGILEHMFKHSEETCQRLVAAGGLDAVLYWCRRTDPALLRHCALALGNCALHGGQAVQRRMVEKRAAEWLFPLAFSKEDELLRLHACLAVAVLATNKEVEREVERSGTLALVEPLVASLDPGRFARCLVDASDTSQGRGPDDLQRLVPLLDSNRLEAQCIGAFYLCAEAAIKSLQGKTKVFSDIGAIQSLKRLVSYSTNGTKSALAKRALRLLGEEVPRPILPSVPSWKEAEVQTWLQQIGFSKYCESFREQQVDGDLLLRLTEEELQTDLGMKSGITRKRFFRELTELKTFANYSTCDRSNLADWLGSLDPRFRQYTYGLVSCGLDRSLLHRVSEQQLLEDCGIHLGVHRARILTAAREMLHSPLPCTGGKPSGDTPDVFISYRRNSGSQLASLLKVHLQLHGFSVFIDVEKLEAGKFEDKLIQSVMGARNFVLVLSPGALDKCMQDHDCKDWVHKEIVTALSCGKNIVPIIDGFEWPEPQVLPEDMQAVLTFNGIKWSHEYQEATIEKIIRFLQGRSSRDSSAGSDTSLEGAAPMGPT
Test [18] is described as follows: viability rescue of complex I mutant cybrids, primary screen, cell-based, galactose medium, ATP luminescence (AID 1645843;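 active = z-score of at least 1.8 in each of two replicates, scored against plate mean and spread of sample wells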;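 note: positive z means more ATP and so rescue of galactose-driven cybrid death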). Conditions: complex I mutant cybrid cells, 72 h, stronger effect = higher value.
Test [19] is described as follows: growth inhibition of DIPG glioma cells, dose response, cell-based, SU-DIPG-IV, MIPE4.0, CellTiter-Glo, qHTS (AID 1347063).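 Note: compound exposure lasted 48 hours before the viability readout.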 Conditions: SU-DIPG-IV viability, CellTiter-Glo ATP luminescence.
Where [20] appears, read: stronger effect = lower value, cell number ratio, induced over uninduced.
The mark [21] stands for this setting: measured here: relative caspase fold change +Dox/-Dox.
Where [22] appears, read: measured here: total cells with miR-34 induction, stronger effect = lower value.
Setting [23] is: measured here: total cells without miR-34 induction.
The mark [24] stands for this setting: MELAS cybrid survival, CellTiter-Glo 48 h, stronger effect = higher value.
Setting [25] is: Rieske KO mouse fibroblast survival, CellTiter-Glo 72 h.

Structures are written as SMILES. Several values for one entry are separate records, joined by “and”; a condition that tells them apart may be missing. Identical values can stand only once. Inconclusive results are not listed. Where a structure was tested more than once in an assay, its records may differ in their call. Activity calls are given as the source filed them. Unless noted, no cut-off is given here; in the data, nearly all actives have AC50 up to about 30 µM.

Consider `C[C@]12CC[C@@H]3c4ccc(O)cc4C[C@@H](CCCCCCCCCS(=O)CCCC(F)(F)C(F)(F)F)[C@H]3[C@@H]1CC[C@@H]2O` (stereo partly drawn), for which, in test [1], the parasite load remaining is 12.8% (inactive). Also, the viability in [1] worked out at 121%. Also, in test [2], the inhibition is 0% (inactive). Further, the fluorescence ratio (interference) in test [3] is 0.9 (inactive). Further, the nuclear beta-catenin stimulation in [4] (at 10 µM) was 1% (inactive); in test [4] (stimulation, at 2 µM) it was 0.4%. For the same compound, the insulin secretion stimulation in [5] was 5.1% (inactive). Moreover, the viability decrease in test [6] is -4.5% (inactive). Further, in [7], the tube area decrease was 16.2% (inactive). For the same compound, in test [8], the GLP1 secretion stimulation is -2.7% (inactive). For the same compound, in [9], the inhibition of viability is 49.8% (inactive). Also, the viability decrease (inhibition) is 54% (active) in test [10] and 18.9% (inactive) in test [11]. Moreover, the outcome in test [12], in [13] and in [15] was inactive. The fold change was 0.987 (inactive) and 0.822 (inactive) in [14] (setting [20]); 1.73 and 1.2 in test [14] (setting [21]). Besides, the cell count in test [14] (setting [22]) was 7220 and 6230; in test [14] (setting [23]), 7310 and 7580. Moreover, the z-score is -1.54 (inactive) and 0.0305 (inactive) in test [16] (setting [24]); -0.225 and 1.88 in test [16] (setting [25]); 2.5 (active) and -0.155 (inactive) in [18]. For the same compound, the remaining NAD in test [17] was 10 nM (inactive).

Regarding `O=C(OC1C[C@H]2CC[C@@H](C1)[N+]21CCCC1)C(O)(c1ccccc1)c1ccccc1` (stereo partly drawn), the nuclear beta-catenin stimulation in [4] (at 10 µM) was -1.3% (inactive); in test [4] (stimulation, at 2 µM) it was -2%. The insulin secretion stimulation in test [5] is 1.3% (inactive). For the same compound, the viability decrease in test [6] is -50.2% (inactive). Further, the tube area decrease in [7] is 10.7% (inactive). The GLP1 secretion stimulation in [8] is -3.1% (inactive). The inhibition of viability in [9] is 7.13% (inactive). Besides, the viability decrease (inhibition) in [10] was -11.6% (inactive); in [11] it was -9.1% (inactive). For the same compound, the result in [12], in test [19] and in [13] was inactive. The fold change was 1.02 (inactive) in test [14] (setting [20]) and 0.872 in test [14] (setting [21]). For the same compound, the cell count in test [14] (setting [22]) was determined as 10400; in test [14] (setting [23]), 10200. Further, the z-score was -0.39 (inactive) in test [16] (setting [24]) and 0.689 in test [16] (setting [25]). In addition, the remaining NAD in test [17] is 10 nM (inactive).

`Cc1c(C(=O)NN2CCCCC2)nn(-c2ccc(Cl)cc2Cl)c1-c1ccc(Cl)cc1`: the nuclear beta-catenin stimulation in [4] (at 10 µM) was -0.4% (inactive); in test [4] (stimulation, at 2 µM), -0.1%. Moreover, in test [5], the insulin secretion stimulation was 3% (inactive). Besides, in test [6], the viability decrease is 109% (active). Also, the tube area decrease in test [7] is 110% (active). Further, the GLP1 secretion stimulation in test [8] was 1.2% (inactive). Besides, the inhibition of viability in test [9] is 108% (active). For the same compound, the viability decrease (inhibition) in test [10] was 130% (active); in test [11], 101% (active). For the same compound, the AC50 in test [12] and in test [19] was 16.6 µM (active) each time. In addition, the fold change in [14] (setting [20]) is 0.783 (inactive) and 0.989 (inactive); in test [14] (setting [21]), 0.923 and 2.07. The cell count is 4800 and 7920 in [14] (setting [22]); 6120 and 8010 in test [14] (setting [23]). Besides, the z-score in [16] (setting [24]) was -1.37 (inactive) and -3.1 (inactive); in test [16] (setting [25]), 0.317 and -0.818; in [18] it was -2.65 (inactive).

As for `O=C(O)c1nc(=O)[nH]c(=O)[nH]1`, the nuclear beta-catenin stimulation in test [4] (at 10 µM) is 0.4% (inactive); in [4] (stimulation, at 2 µM), 0.2%. Besides, in test [5], the insulin secretion stimulation is -2.5% (inactive). In addition, in test [6], the viability decrease is -8.95% (inactive). Further, the tube area decrease in test [7] is -8.3% (inactive). Moreover, the GLP1 secretion stimulation in test [8] was 0.9% (inactive). In test [9], the inhibition of viability was -17.1% (inactive). The viability decrease (inhibition) is 29% (inactive) in test [10] and 12.8% (inactive) in [11]. The call in test [12], in [19] and in test [13] was inactive.
